For six molecules, composite z-score, z-score and composite Z-score results are on record in PubChem BioAssay.

Assay [1] relates to Human papillomavirus type 1a protein E7 (residues 44-93). Put plainly: small molecules binding HPV E7 44-93 – biochemical, small-molecule microarray, residues 44-93, 635 nm fluorescence, primary screen (AID 1108).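 Further: E7 fragment applied at 1 µg/mL in TBST for 1 h at 4 C; score combines spot fluorescence with its signal to noise ratio.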 The following applies: fluorescence 635 nm, higher = more signal.
A short description of assay [2]: hepatitis C replication reporter changes, two-sided – Huh7 cells, luciferase reporter, HCV replication inhibitor project, primary screen (AID 1109).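 Further: huh7 hepatoma cells harbouring a luciferase neomycin HCV replicon reporter; luciferase luminescence as measure of HCV replicon replication; test concentration not given here.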 Particulars: Huh7 HCV replicon luciferase reporter, 48 h; higher = more signal.
The target of assay [3] is Left-right determination factor 2 (Homo sapiens) (UniProt O00292). Put plainly: small molecules binding LEFTY2 protein – biochemical, small-molecule microarray, 635 nm fluorescence scan, primary screen (AID 1110). Particulars: higher = more signal.
Chain of Left-right determination factor 2 (Homo sapiens) (O00292 whole entry, looked up): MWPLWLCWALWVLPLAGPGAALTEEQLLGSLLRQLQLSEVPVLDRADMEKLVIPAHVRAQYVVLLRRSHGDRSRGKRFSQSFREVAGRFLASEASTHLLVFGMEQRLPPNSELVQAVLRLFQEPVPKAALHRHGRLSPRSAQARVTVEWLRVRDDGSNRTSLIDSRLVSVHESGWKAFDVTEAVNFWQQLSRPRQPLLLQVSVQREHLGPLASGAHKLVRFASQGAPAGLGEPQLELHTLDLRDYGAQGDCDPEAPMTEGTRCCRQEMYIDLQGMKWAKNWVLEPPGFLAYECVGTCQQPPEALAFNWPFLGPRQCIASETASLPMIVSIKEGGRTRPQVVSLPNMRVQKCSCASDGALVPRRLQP
In assay [4] the target is Calmodulin-1 (Homo sapiens) (UniProt P0DP23). Put plainly: small molecules binding calmodulin-1 with EGTA – biochemical, small-molecule microarray, Cy5-labelled CALM1, profiling panel (AID 1111).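 Further: labelled calmodulin applied in Tris saline Tween buffer holding calcium plus EGTA and DTT.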 The following applies: Cy5-CALM1 binding fluorescence, higher = more signal.
For assay [5] the target is unchanged. Put plainly: small molecules binding Ca-loaded calmodulin-1 – biochemical, small-molecule microarray, Cy5-labelled CALM1, plus calcium, artefact control for SMM control-protein annotation, profiling panel (AID 1112).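 Further: score merges spot fluorescence with signal to noise from triplicate slides.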 Particulars: Cy5-CALM1 binding fluorescence, higher = more signal.
The nature of assay [6]: probe aWnt5a binding to arrayed compounds – biochemical, biotinylated probe, 635/667 nm fluorescence, primary screen (AID 1113).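 Further: score merges 667 nm fluorescence intensity with signal-to-noise per printed feature.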 Particulars: small-molecule microarray, higher = more signal.
A short description of assay [7]: probe aShh binding to arrayed compounds – biochemical, biotinylated probe, 635/667 nm fluorescence, primary screen (AID 1114).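 Further: probe is biotin-labelled aShh protein from a stem cell growth factor screen; measures binding of labelled protein to compounds printed on the slide; score merges feature fluorescence at 667 nm with signal-to-noise.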 Particulars: small-molecule microarray, higher = more signal.
Assay [8] is described as follows: probe aNog binding to arrayed compounds – biochemical, biotinylated probe, 635/667 nm fluorescence, primary screen (AID 1115).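 Further: probe is biotinylated aNog protein used at 0.15 µg/mL for 1 h at 4 C; z-score combines 667 nm fluorescence of each spot with its signal to noise.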 The following applies: small-molecule microarray, higher = more signal.
The target of assay [9] is Torsin-1A-interacting protein 1 (Homo sapiens) (UniProt Q5JTV8). Put plainly: compound microarray binding of lysate hLAP1 – cell lysate, small-molecule microarray, COS7 lysate, 635/667 nm fluorescence, primary screen (AID 1116). Particulars: 635 nm fluorescence, higher = more signal.
Chain of Torsin-1A-interacting protein 1 (Homo sapiens) (Q5JTV8 whole entry, looked up): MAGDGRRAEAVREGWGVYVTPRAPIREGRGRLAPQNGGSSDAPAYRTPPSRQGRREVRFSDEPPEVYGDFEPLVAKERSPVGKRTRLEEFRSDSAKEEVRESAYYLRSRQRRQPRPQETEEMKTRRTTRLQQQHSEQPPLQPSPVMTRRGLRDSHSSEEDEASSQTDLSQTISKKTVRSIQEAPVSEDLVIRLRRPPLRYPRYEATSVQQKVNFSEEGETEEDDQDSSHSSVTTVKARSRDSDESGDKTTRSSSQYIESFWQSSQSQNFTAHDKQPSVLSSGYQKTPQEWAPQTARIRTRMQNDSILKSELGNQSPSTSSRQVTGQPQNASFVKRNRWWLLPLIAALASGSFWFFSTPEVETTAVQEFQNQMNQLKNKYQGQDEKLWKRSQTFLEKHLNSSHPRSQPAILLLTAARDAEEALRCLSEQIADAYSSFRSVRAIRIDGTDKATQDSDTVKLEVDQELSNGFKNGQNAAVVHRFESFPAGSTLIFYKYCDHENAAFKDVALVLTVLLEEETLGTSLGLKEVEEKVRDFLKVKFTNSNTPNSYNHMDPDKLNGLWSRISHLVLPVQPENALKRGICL
Assay [10] deals with Alpha-bungarotoxin (Bungarus multicinctus) (UniProt P60615). Put plainly: compounds binding labelled alpha-BTX control protein – biochemical, small-molecule microarray, Alexa647 label, 635/667 nm fluorescence, artefact control for SMM control protein annotation, profiling panel (AID 1117). Particulars: alpha-BTX-A647 binding fluorescence, higher = more signal.
Chain of Alpha-bungarotoxin (Bungarus multicinctus) (P60615 whole entry, looked up): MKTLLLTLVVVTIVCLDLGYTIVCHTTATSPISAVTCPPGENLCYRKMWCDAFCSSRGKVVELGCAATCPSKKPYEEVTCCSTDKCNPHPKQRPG
Assay [11] addresses Albumin (Bos taurus) (UniProt P02769). Put plainly: compounds binding labelled BSA control protein – biochemical, small-molecule microarray, Alexa647 label, 635/667 nm fluorescence, artefact control for SMM control protein annotation, profiling panel (AID 1118).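 Further: score merges 667 nm emission intensity and signal-to-noise per printed compound spot.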 The following applies: BSA-A647 binding, fluorescence 635 nm, higher = more signal.
A short description of assay [12]: probe aXIP binding to arrayed compounds – biochemical, NeuroSMM set, 635/667 nm fluorescence, primary screen (AID 1119).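 Further: probe is the protein aXip251-270 applied at 1 µg/mL to compound-printed slides; binding of probe to printed compounds measured as 667 nm fluorescence plus signal to noise.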 The following applies: small-molecule microarray, higher = more signal, called active from +8 up or from −8 down.
The nature of assay [13]: probe aNOTCH3 binding on compound microarray – biochemical, small-molecule microarray, 635/667 nm fluorescence, primary screen (AID 1120).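 Further: probe is a biotin-tagged antibody raised against NOTCH3 rather than NOTCH3 protein; score merges spot fluorescence near 667 nm with spot signal to noise.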 Particulars: higher = more signal.
Assay [14] is described as follows: probe aNOTCH2 binding on compound microarray – biochemical, small-molecule microarray, 635/667 nm fluorescence, primary screen (AID 1121).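 Further: score merges feature fluorescence read at 667 nm with its signal to noise.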 Particulars: higher = more signal.
The target in assay [15] is Carbonic anhydrase 2 (Homo sapiens) (UniProt P00918). Put plainly: compounds binding carbonic anhydrase 2 – biochemical, small-molecule microarray, Alexa647-labelled CAII, profiling panel (AID 1122). Particulars: CAII-A647 binding fluorescence, higher = more signal.
Assay [16] in a line: COS7 lysate on small-molecule microarray, probe aHis, 635 nm (AID 1123).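 Further: z-score combines 667nm fluorescence intensity with signal-to-noise per printed compound spot.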 The following applies: COS7 cell lysate, fluorescence, higher = more signal.
A short description of assay [17]: probe aLAP1 signal on lysate-treated microarray – cell lysate, small-molecule microarray, COS7 lysate, primary screen (AID 1124).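 Further: lysate comes from COS7 cells expressing LAP1 and is applied at 0.3 µg/mL; score merges spot fluorescence near 667 nm with signal-to-noise over triplicate slides.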 Particulars: probe aLAP1, fluorescence, higher = more signal.
Assay [18] concerns Sam68 (KHDRBS1). Put plainly: compounds binding KHDRBS1 protein – biochemical, small-molecule microarray, 635 nm fluorescence, primary screen (AID 1125).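 Further: score merges 667 nm channel intensity with signal to noise over triplicate slides.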 The following applies: higher = more signal.
Assay [19] relates to Chordin-like protein 2 (CHRDL2). Put plainly: compounds binding chordin-like 2 – biochemical, small-molecule microarray, 635 nm fluorescence, primary screen (AID 1126).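 Further: printed compound slides probed with Chrdl2 protein at 4 µg/mL for 1 h at 4 C; score merges 667 nm emission intensity with signal to noise over three replicate slides.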 The following applies: fluorescence 635 nm, higher = more signal.
Assay [20] concerns the target Concanavalin-A (Canavalia ensiformis) (UniProt P02866). Put plainly: compounds binding concanavalin A lectin – biochemical, small-molecule microarray, Alexa647 label, 635 nm, artefact control for SMM control protein annotation, primary screen (AID 1127).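 Further: z combines 667 nm emission intensity with signal-to-noise across three replicate slides.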 Particulars: ConA-A647 binding fluorescence, higher = more signal.

Active and inactive are the calls of the source.

Chain of Albumin (Bos taurus) (P02769 whole entry, looked up): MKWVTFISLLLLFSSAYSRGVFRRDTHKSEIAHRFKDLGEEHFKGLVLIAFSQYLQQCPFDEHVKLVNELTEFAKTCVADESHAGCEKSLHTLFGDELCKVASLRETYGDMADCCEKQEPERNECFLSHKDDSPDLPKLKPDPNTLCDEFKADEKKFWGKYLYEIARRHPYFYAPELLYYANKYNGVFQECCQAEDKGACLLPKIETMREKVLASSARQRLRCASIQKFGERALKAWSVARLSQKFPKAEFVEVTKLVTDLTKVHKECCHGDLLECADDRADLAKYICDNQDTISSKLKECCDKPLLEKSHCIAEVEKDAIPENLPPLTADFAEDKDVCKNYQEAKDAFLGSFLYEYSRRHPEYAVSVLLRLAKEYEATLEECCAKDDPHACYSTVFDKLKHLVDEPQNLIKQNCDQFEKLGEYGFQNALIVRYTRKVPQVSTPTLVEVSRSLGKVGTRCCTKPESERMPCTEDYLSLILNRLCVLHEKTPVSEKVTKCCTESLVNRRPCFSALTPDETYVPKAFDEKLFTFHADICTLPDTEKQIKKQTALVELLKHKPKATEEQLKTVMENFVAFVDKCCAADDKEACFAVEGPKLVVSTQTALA
Chain of Concanavalin-A (Canavalia ensiformis) (P02866 whole entry, looked up): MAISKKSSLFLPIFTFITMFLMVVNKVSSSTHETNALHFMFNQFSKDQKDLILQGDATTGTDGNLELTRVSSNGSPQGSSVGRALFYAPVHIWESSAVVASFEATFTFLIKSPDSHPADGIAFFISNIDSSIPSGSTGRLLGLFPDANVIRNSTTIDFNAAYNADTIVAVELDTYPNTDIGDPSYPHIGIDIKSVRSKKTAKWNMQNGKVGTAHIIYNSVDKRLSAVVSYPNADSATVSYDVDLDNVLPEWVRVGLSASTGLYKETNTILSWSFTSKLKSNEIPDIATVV

On to `C#CCCCON=C1C[C@@H](O)[C@@H](O)[C@@H]2[C@@H]3C(=O)N(Cc4ccc5c(c4)OCO5)C(=O)[C@@H]3CC[C@@H]12`, for which the composite z-score is 0.449 in assay [1]; 0.448 in assay [3]; 0.127 in assay [4]; -0.19 in assay [5]; -0.096 in assay [6]; 0.147 in assay [7]. Further, the composite z-score is 0.0136 in assay [8]; -0.0849 in assay [9]; 1.4 in assay [10]; 0.352 in assay [11]; 0.0225 in assay [13]; -0.148 in assay [14]. Also, the composite z-score in assay [15] was 0.227; in assay [16], 0.537; in assay [17], -0.0088; in [18], 0.005; in assay [19], 0.187; in [20], 0.858. Further, the z-score in assay [2] amounted to 0.0713. Also, the composite Z-score in assay [12] is -0.0164 (inactive).

As for `C=CCN1C(=O)[C@@]2(Cc3ccccc3)N=C(c3ccc(OCCCO)cc3)O[C@H]2c2ccccc21`, the composite z-score in assay [1] was 0.974; in [3], 0.525; in assay [4], 0.0185; in assay [5], 0.192; in assay [6], -0.0814; in assay [7], 0.0469. Also, the composite z-score in [8] came out at 0.79; in [9], 2.15; in assay [10], 1.66; in assay [11] it was 0.174; in [13], 0.0635; in [14] it was 0.2. The composite z-score in [15] is 0.622; in assay [16], 2.83; in assay [17] it was 0.66; in assay [18], 1.29; in [19], 1.23; in assay [20], 1.15. The z-score in assay [2] is -2.44. Besides, the composite Z-score in [12] is 1.06 (inactive).

For the molecule `C=CCOC(=O)[C@@H]1[C@H]2C(=O)O[C@H](c3ccccc3)[C@H](c3ccccc3)N2[C@H](c2ccc(OCCOC(=O)[C@H]3C[C@H]4C(=O)N5CCC[C@H]5C(=O)N4[C@H]3c3ccc(O)cc3)cc2)[C@@]12C(=O)Nc1ccccc12`, the composite z-score in assay [1] was -0.747; in assay [3], 0.382; in [4], 1.27; in [5], 0.699; in assay [6], 0.0047; in assay [7] it was 0.14. Moreover, the composite z-score in assay [8] was 0.305; in assay [9] it was 0.87; in [10], 1.33; in assay [11], -0.876; in [13], -0.125; in assay [14], -0.185. The composite z-score stood at 0.252 in [15]; 1.12 in assay [16]; 0.333 in assay [17]; 1.27 in assay [18]; 0.95 in assay [19]; 1.19 in assay [20]. The molecule also gave a z-score in [2] of -1.31. Besides, the composite Z-score in [12] was 0.223 (inactive).

Regarding `COCC(=C=CC[C@H](O)c1ccc(OCCO)cc1)C[C@H](O)c1ccccn1`, the composite z-score was 0.131 in assay [1]; -0.454 in [3]; -0.581 in [4]; -0.705 in assay [5]; -0.186 in assay [6]; 0.235 in [7]. Moreover, the composite z-score in assay [8] was 0.0516; in assay [9], 0.925; in assay [10] it was -0.458; in [11], -0.769; in assay [13], -0.217; in [14], -0.0942. Further, the composite z-score is 0.603 in [15]; 0.257 in [16]; -0.0662 in assay [17]; 0.359 in assay [18]; -0.6 in assay [19]; 0.0109 in assay [20]. Moreover, the z-score in [2] was -0.932. Besides, the composite Z-score in assay [12] is 1.14 (inactive).

`O=C1O[C@H](c2ccccc2)[C@H](c2ccccc2)N2[C@H]1[C@@H](C(=O)Nc1nc3ccccc3s1)[C@]1(C(=O)Nc3ccc(C#CC4=CCCCC4)cc31)[C@H]2c1ccccc1OCCO`: the composite z-score in assay [1] was 1.35; in assay [3] it was 0.59; in [4] it was 1.31; in assay [5], 0.149; in assay [6], -0.0714; in assay [7], -0.263. The composite z-score was 0.184 in assay [8]; 0.715 in assay [9]; 1.04 in assay [10]; 0.581 in assay [11]; 0.0452 in [13]; -0.14 in assay [14]. Also, the composite z-score in [15] is 0.23; in assay [16] it was 0.834; in assay [17], -0.189; in assay [18] it was 1.3; in assay [19], 0.497; in [20], 1. Further, the z-score in [2] was -1.67. In addition, the composite Z-score in [12] was 0.329 (inactive).

Turning to `CN1C2C=C(c3ccc(CO)cc3)C(C3C(=O)N(C(N)=O)C(=O)C32)C1c1cccs1` (stereo not given), the composite z-score was -0.232 in assay [1]; 0.217 in assay [3]; 0.45 in assay [4]; 0.47 in [5]; -0.156 in assay [6]; -0.0769 in assay [7]. The composite z-score in [8] is 0.408; in assay [9], 1.24; in assay [10], -1.09; in assay [11], -0.444; in assay [13] it was 0.0261; in [14], -0.162. The composite z-score in assay [15] is 0.704; in [16] it was 0.4; in [17], -0.342; in assay [18], 0.0726; in assay [19] it was -0.934; in assay [20] it was -0.0029. Besides, the z-score in assay [2] worked out at 0.374. Further, the composite Z-score in assay [12] was 0.173 (inactive).
